Assay results from PubChem BioAssay (Tox21).
Records with an inconclusive call do not appear. A call without a number means that no potency is given here. The source made the active and inactive calls. Calls follow the shape of the full dose curve.

Tests used:
[1] = biological target: Acetylcholinesterase (Homo sapiens) (UniProt P22303); experiment: Acetylcholinesterase (AChE) small molecule antagonists: colormetric cell-based qHTS assay (AID 1347395); settings: SH-SY5Y cells AChE activity, colorimetric (Ellman); series mostly up to 115 µM; also: nearly all actives have a fitted effect of over 30% in size; also: potency is read from the fitted curve at half-maximal effect
Sequence of Acetylcholinesterase (Homo sapiens) (P22303 whole entry, looked up): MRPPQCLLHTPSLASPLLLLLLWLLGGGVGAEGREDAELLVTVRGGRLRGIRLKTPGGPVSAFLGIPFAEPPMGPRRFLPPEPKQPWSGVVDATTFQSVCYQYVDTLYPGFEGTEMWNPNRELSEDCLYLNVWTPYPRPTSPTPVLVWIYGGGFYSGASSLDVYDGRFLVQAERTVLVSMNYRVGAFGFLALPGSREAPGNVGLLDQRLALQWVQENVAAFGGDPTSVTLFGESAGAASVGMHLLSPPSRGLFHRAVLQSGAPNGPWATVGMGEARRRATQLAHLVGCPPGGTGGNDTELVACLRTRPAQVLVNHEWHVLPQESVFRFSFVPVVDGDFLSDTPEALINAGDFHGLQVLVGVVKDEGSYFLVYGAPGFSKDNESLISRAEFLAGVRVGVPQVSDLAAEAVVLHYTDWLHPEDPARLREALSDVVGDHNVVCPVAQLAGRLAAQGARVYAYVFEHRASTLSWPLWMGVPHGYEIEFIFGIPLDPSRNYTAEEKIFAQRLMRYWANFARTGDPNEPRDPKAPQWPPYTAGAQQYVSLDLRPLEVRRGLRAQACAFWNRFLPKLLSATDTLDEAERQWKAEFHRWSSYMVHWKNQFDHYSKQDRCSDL
Method in brief: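 Colorimetric readout: DTNB quantifies thiocholine from acetylthiocholine hydrolysed by endogenous AChE of SH-SY5Y cells (2,000/well, plated overnight). Compound pretreatment 30 min, substrate incubation 90 min, both 37 C.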

[2] = biological target: Acetylcholinesterase (Homo sapiens) (UniProt P22303); experiment: Acetylcholinesterase (AChE) small molecule antagonists: enzyme-based qHTS assay (AID 1347397); settings: Potency: AChE enzyme activity inhibition; outcome: AChE enzyme activity inhibition; series mostly up to 115 µM; also: nearly all actives have a fitted effect of over 55% in size; also: potency is read from the fitted curve at half-maximal effect
Method in brief: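 In this quantitative HTS, compounds from the Tox21 10K collection were preincubated 30 min at ambient temperature with recombinant human AChE dispensed at 50 mU/mL. Hydrolysis of acetylthiocholine was then followed for 10 min by DTNB colour development.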

[3] = biological target: Acetylcholinesterase (Homo sapiens) (UniProt P22303); experiment: Acetylcholinesterase (AChE) small molecule antagonists: fluorescence cell-based qHTS assay (AID 1347398); settings: SH-SY5Y cells; Potency: AChE activity; outcome: AChE activity; series mostly up to 115 µM; also: nearly all actives have a fitted effect of over 50% in size; also: potency is read from the fitted curve at half-maximal effect
Method in brief: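 Cells (SH-SY5Y) attached overnight, were dosed with compound or DMSO vehicle for 30 min at 37 C, and then incubated 40 min at room temperature with acetylthiocholine and Thiolite Green; green fluorescence indexed AChE activity.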

[4] = biological target: Acetylcholinesterase (Homo sapiens) (UniProt P22303); experiment: Acetylcholinesterase (AChE) small molecule antagonists: enzyme-based qHTS assay with human liver microsomes (AID 1347399); settings: Potency: qHTS inhibition; outcome: qHTS inhibition; series mostly up to 115 µM; also: nearly all actives have a fitted effect of over 60% in size
Method in brief: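 Recombinant human AChE (50 mU/mL in the enzyme mix) and human liver microsomes (0.25 mg/mL final) were preincubated with compound and NADPH (0.25 mg/mL final) for 30 min at 37 C. Acetylthiocholine/DTNB was then added; thiocholine was read colorimetrically after 10 min at room temperature.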

Compound	Potency [1]	Potency [2]	Potency [3]	Potency [4]
O=C(NS(=O)(=O)/C=C/c1cccs1)c1ccc(F)cc1Br	inactive	inactive	inactive	inactive
CC(=O)CC(=O)Nc1ccc2[nH]c(=O)[nH]c2c1	inactive	inactive	inactive	inactive
O=S(O)CO	inactive	inactive	inactive	inactive
CC(=O)CC(N)=O	inactive	inactive	inactive	inactive
CCCCCc1ccco1	inactive	inactive	inactive	inactive
COc1ccc(OC)c(OC)c1	inactive	inactive	inactive	inactive
C=CS(=O)(=O)O	inactive	inactive	inactive	inactive
COC(=O)NCCC[Si](OC)(OC)OC	inactive	inactive	inactive	inactive
CCCCCCCCCCCCCCCCOP(=O)([O-])OCC[N+](C)(C)C	inactive	inactive	inactive	inactive
O=C1Cc2ccccc2N1c1c(Cl)cccc1Cl	inactive	inactive	inactive	inactive
Cc1ccc(OC(=O)c2ccccc2O)cc1	inactive	inactive	inactive	inactive
CCCCCCOC(=O)CCC	inactive	inactive	inactive	inactive
Nc1ccc(C(=O)NCC(=O)O)cc1	inactive	inactive	inactive	inactive
Cc1ccc(C=O)s1	inactive	inactive	inactive	inactive
CCN(CC)CCOc1ccc(Cc2ccccc2)cc1	inactive	inactive	inactive	inactive
CCOc1ccc(NS(=O)(=O)c2ccc(N)cc2)nn1	inactive	inactive	inactive	inactive
O=C(Nc1ccc(Cl)cc1)Nc1ccc(Cl)c(C(F)(F)F)c1	inactive	inactive	inactive	inactive
[O-][n+]1cccc(CO)c1	inactive	inactive	inactive	inactive
Cc1ccc(Cl)c(OCC(O)CNC(C)(C)C)c1 (stereo not given)	inactive	inactive	inactive	inactive
S=c1[nH][nH]c(=S)s1	inactive	inactive	inactive	inactive
CO[C@@H]1COCC[C@@H]1N[C@@H]1CC[C@@](C(=O)N2CCc3ncc(C(F)(F)F)cc3C2)(C(C)C)C1	inactive	inactive	inactive	inactive
CC[C@@]1(c2ccccc2)NC(=O)N(C)C1=O	inactive	inactive	inactive	inactive
NNc1nc(-c2ccc(N)cc2)cs1	inactive	inactive	inactive	inactive

Compound	Potency [1]	Potency [2]	Potency [3]	Potency [4]
Cc1cc(N)c(S(=O)(=O)O)cc1Cl	inactive	inactive	inactive	inactive
COc1ccc2cccc(CCNC(C)=O)c2c1	inactive	inactive	inactive	inactive
COc1cccc(O)c1O	inactive	inactive	inactive	inactive
O=CC=C(c1ccccc1)c1ccccc1	inactive	inactive	inactive	inactive
O=C(CO)[C@@H](O)[C@H](O)[C@@H](O)CO	inactive	inactive	inactive	inactive
Nc1ccccc1S(=O)(=O)c1ccccc1	inactive	inactive	inactive	inactive
CCCCCCCCCCCCCCCC/C=C/C1CC(=O)OC1=O (stereo not given)	inactive	inactive	inactive	inactive
Nc1ccccc1O	inactive	inactive	inactive	inactive
Cc1cc(OI)c(C(C)C)cc1-c1cc(C(C)C)c(OI)cc1C	inactive	inactive	inactive	inactive
C[Si](Cl)(c1ccccc1)c1ccccc1	inactive	inactive	inactive	inactive
CCCC(C)C(O)CC (stereo not given)	inactive	inactive	inactive	inactive
Nc1nc(CC(=O)O)cs1	inactive	inactive	inactive	inactive
CC(=O)Nc1ccc(S(N)(=O)=O)cc1	inactive	inactive	inactive	inactive
CC(O)CN(CCCN(C)C)CCCN(C)C (stereo not given)	inactive	inactive	inactive	inactive
Cc1cc(C(C#N)c2ccc(Cl)cc2)c(Cl)cc1NC(=O)c1cc(I)cc(I)c1O (stereo not given)	inactive	inactive	inactive	inactive
CCC(C)C(=O)OC (stereo not given)	inactive	inactive	inactive	inactive
NC(=O)c1cc[n+](CC2=C(C(=O)[O-])N3C(=O)[C@@H](NC(=O)Cc4cccs4)[C@H]3SC2)cc1	inactive	inactive	inactive	inactive
COCCOCCOCCOCCOC	inactive	inactive	inactive	inactive
CCC(=O)OC/C=C(\C)CCC=C(C)C	inactive	inactive	inactive	inactive
CCC(C=O)CC	inactive	inactive	inactive	inactive
CC(C)C(OC(=O)c1ccccc1)C(C)(C)COC(=O)c1ccccc1 (stereo not given)	inactive	inactive	inactive	inactive
COc1cc(OC)c2ccc(=O)oc2c1	inactive	inactive	inactive	inactive
CCOC(=O)c1ccc(O)c(O)c1	inactive	inactive	inactive	inactive

Compound	Potency [1]	Potency [2]	Potency [3]	Potency [4]
CO[Si](CCC1CCC2OC2C1)(OC)OC (stereo not given)	inactive	inactive	inactive	inactive
CC(=O)C=O	inactive	inactive	inactive	inactive
NC(=O)Nc1ccccc1	inactive	inactive	inactive	inactive
CC1c2ccccc2CN1NC(=O)c1ccc(Cl)c(S(N)(=O)=O)c1 (stereo not given)	inactive	inactive	inactive	inactive
CC(=O)OC1CCCCC1C(C)(C)C (stereo not given)	inactive	inactive	inactive	inactive
CCCCOC(=O)[C@@H](C)Oc1ccc(Oc2ccc(C(F)(F)F)cn2)cc1	inactive	inactive	inactive	inactive
CCOC(=O)CC(=O)c1cc(F)c(Cl)nc1Cl	inactive	inactive	inactive	inactive
Brc1cc(-c2ccc(Br)c(Br)c2Br)cc(Br)c1Br	inactive	inactive	inactive	inactive
C[C@H]1O[C@@H](O[C@H]2CC[C@@]3(C)[C@H](CC[C@@H]4[C@@H]3C[C@@H](O)[C@]3(C)[C@@H](C5=CC(=O)OC5)CC[C@]43O)C2)C[C@H](O)[C@@H]1O[C@H]1C[C@H](O)[C@H](O[C@H]2C[C@H](O)[C@H](O[C@@H]3O[C@H](CO)[C@@H](O)[C@H](O)[C@H]3O)[C@@H](C)O2)[C@@H](C)O1	inactive	inactive	inactive	inactive
CC(=O)Nc1ccccc1C	inactive	inactive	inactive	inactive
COCCc1ccccn1	inactive	inactive	inactive	inactive
CN(C)CCN1CCN(c2cccc(Cl)c2)C1=O	inactive	inactive	inactive	inactive
c1ccc(B(c2ccccc2)c2ccccc2)cc1	inactive	inactive	inactive	inactive
C=CC(OCC)OCC	inactive	inactive	inactive	inactive
CCCCCCCCCCCCCC(=O)OC	inactive	inactive	inactive	inactive
Cn1c(=O)c2c(ncn2CC(O)CO)n(C)c1=O (stereo not given)	inactive	inactive	inactive	inactive
CCN(CC)CCc1nc(-c2ccccc2)no1	inactive	inactive	inactive	inactive
CCc1c(Br)c(Br)c(Br)c(Br)c1Br	inactive	inactive	inactive	inactive
Brc1cc2ccccc2c2ccccc12	inactive	inactive	inactive	inactive
CC/C=C\CCCCO	inactive	inactive	inactive	inactive
CO[Si](CCCNCCC[Si](OC)(OC)OC)(OC)OC	inactive	inactive	inactive	inactive
C[N+](C)(CCOc1ccccc1)Cc1cccs1	inactive	inactive	inactive	inactive
CN(C)C(=O)Nc1ccccc1	inactive	inactive	inactive	inactive

Compound	Potency [1]	Potency [2]	Potency [3]	Potency [4]
Cc1onc(-c2ccccc2)c1-c1ccc(S(N)(=O)=O)cc1	inactive	inactive	inactive	inactive
COc1cccc([C@H](O)C2CCN(CCc3ccc(F)cc3)CC2)c1OC	inactive	inactive	inactive	inactive
CCC1CCCCC1	inactive	inactive	inactive	inactive
CCCCCCCCCC(C)=O	inactive	inactive	inactive	inactive
CCCCOC(=O)C(C)O (stereo not given)	inactive	inactive	inactive	inactive
COC(=O)c1ccc(OC)cc1	inactive	inactive	inactive	inactive
C=C(C)C1CCC(C)(O)CC1 (stereo not given)	inactive	inactive	inactive	inactive
Nc1ncnc2c1ncn2Cc1c(F)cccc1Cl	inactive	inactive	inactive	inactive
CCCCCOC(=O)c1ccc(O)cc1	inactive	inactive	inactive	inactive
CCC(=O)O[C@]1(C(=O)COC)[C@@H](C)C[C@H]2[C@@H]3CCC4=CC(=O)C=C[C@]4(C)C3(F)[C@@H](O)C[C@@]21C (stereo not given in full)	inactive	inactive	inactive	inactive
CC(C)CCCC(C)CC=O (stereo not given)	inactive	inactive	inactive	inactive
FC(F)(F)C(Cl)(Cl)Cl	inactive	inactive	inactive	inactive
Cc1ccc(C(C)OC(=O)C2(C)CCC(C(=O)O)C2(C)C)cc1 (stereo not given)	inactive	inactive	inactive	inactive
Cc1ccc(/C=N/n2c(-c3ccccc3)csc2=S)cc1	inactive	inactive	inactive	inactive
COC(=O)c1ccc(I)cc1S(=O)(=O)NC(=O)Nc1nc(C)nc(OC)n1	inactive	inactive	inactive	inactive
C=CC1CC2C=CC1C2 (stereo not given)	inactive	inactive	inactive	inactive
CC1CNCC(C)O1 (stereo not given)	inactive	inactive	inactive	inactive
CCCCCOc1ccccc1/C(=C\SC)n1ccnc1	inactive	inactive	inactive	inactive
CC1=C2[C@H](/C=C(\C)C(=O)O)CC[C@@H](C)[C@H]2CC1	inactive	inactive	inactive	inactive
CC=O	41.8 µM (active)	74.3 µM (active)	26.4 µM (active)	inactive
COc1cc(C)ccc1C(C)C	inactive	inactive	inactive	inactive
